Source: PubChem
Methyltransferases = Primary Screen for Target Class Profiling of Small Molecule Inhibitors of Methyltransferases. purified enzyme, MTase-Glo SAH luminescence; stronger effect = lower value. calls only at 40 µM. 25,000 tested, 3.9% active; call rule not given here
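Each enzyme was assayed with SAM and its substrate. SAH formation detected by MTase-Glo luminescence; single-point 40 uM screen[…].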
Large screens that a line does not name were inactive; ! = a repeat was not active. The entries come from a sample that favours hits as a whole.

O=c1[nH]c2ccc(S(=O)(=O)NC3CCN(Cc4ccccc4)CC3)cc2[nH]1	none
N[C@@H](Cc1ccc(O)c(I)c1)C(=O)O	none
COc1c2c(c(C)c3c1C(=O)OC3)OC1(C)CC(O)C3(O)C(C)(C)OC(=O)CCC3(C)C1C2 (stereo not given)	none
COc1cc2c(NC3CCN(C(C)C)CC3)nc(N3CCC(F)(F)CC3)nc2cc1OCCCN1CCCC1	Methyltransferases active
COc1cc(/C=C2\CCCN([C@@H](C)c3ccc(F)cc3)C2=O)ccc1-n1cnc(C)c1	Methyltransferases active
O=C(CCc1nnc2n(Cc3ccc(F)cc3)c(=O)c3ccccc3n12)NCCc1ccccc1	none
CN1C(=O)c2cc(C(=O)N3CCN(c4ccccc4)CC3)nn2CC1(C)C(=O)NC1CCCC1 (stereo not given)	none
COC(=O)c1ncn2c1C(=O)N(C1CC1)C(C)(C(=O)NCc1ccccc1)C2 (stereo not given)	none
CN1CCC[C@@H]1Cc1c[nH]c2ccc(CCS(=O)(=O)c3ccccc3)cc12	Methyltransferases active!
COc1ccccc1CN1C(=O)c2ccc(-c3ccco3)n2CC1(C)C(=O)NC1CCCCCC1 (stereo not given)	none
CCCn1c(=O)c2ccc(C(=O)NC3CCCC3)cc2n2c(=O)n(Cc3cccc(OC)c3)nc12	none
CN1CCOc2c(C(=O)NCc3cnn(C)c3)cc(-c3ccc([S+](C)(=O)[O-])cc3)cc21	none
c1cc(CN2CCCCC2)cc(OCCCNc2nc3ccccc3s2)c1	Methyltransferases active
Cc1ccccc1NC(=O)Cn1nc2n(C)c(=O)c3ccc(C(=O)NC4CCCC4)cc3n2c1=O	none
COc1ccccc1CNS(=O)(=O)c1cc2c(cc1Cl)n(C)c(=O)n2C	none
Cc1ccc(NC(=O)Cn2c(=O)oc3cc(S(=O)(=O)N4CCCC4)ccc32)cc1C	none
O=S(=O)(NCCn1c(-c2ccccc2)nc2ccccc21)c1cc(F)ccc1F	none
CN1C(=O)c2cc3ccccc3n2CC1(C)C(=O)NCC(=O)NCCc1cccs1 (stereo not given)	none
c1ccc(-c2oc3ncnc(NC[C@@H]4CCCO4)c3c2-c2ccccc2)cc1	Methyltransferases active
CC1(C)CC[C@@]2(C(=O)O[C@@H]3O[C@H](CO)[C@@H](O)[C@H](O)[C@H]3O)C(C1)C1=CCC3[C@@]4(C)CC[C@@H](O[C@@H]5O[C@H](C(=O)O)[C@@H](O[C@@H]6OC[C@@H](O)[C@H](O)[C@H]6O)[C@H](O[C@@H]6OC[C@](O)(CO)[C@H]6O)[C@H]5O)C(C)(C)C4CC[C@@]3(C)[C@]1(C)C[C@H]2O (stereo not given in full)	none
COCCCNC(=O)C1(C)Cn2nc(-c3ccccc3)cc2C(=O)N1c1ccc(C)c(C)c1 (stereo not given)	none
COc1ccccc1CNC(=O)C1(C)Cn2c(cc3ccccc32)C(=O)N1CCc1ccccc1 (stereo not given)	none
CCS(=O)(=O)N1CCN(c2ccc(Nc3ncc(C(N)=O)c(NC4CC4)n3)cc2)CC1	Methyltransferases active
COc1ccc(-c2cc3n(n2)CC(C)(C(=O)NCc2ccccc2)N(c2cccc(F)c2)C3=O)cc1 (stereo not given)	none
COc1cc2ncnc(Nc3cccc(Cl)c3)c2cc1OC	Methyltransferases active
CSc1cccc(N2C(=O)c3cc(C(C)(C)C)nn3CC2(C)C(=O)NCc2ccccc2)c1 (stereo not given)	none
CCCn1c(=O)c2ccc(C(=O)NC(C)CC)cc2n2c(SCC(=O)Nc3ccc(C)c(C)c3)nnc12 (stereo not given)	none
C[C@]1(C2CCCC2)Cc2cc(OCC(=O)O)c(Cl)c(Cl)c2C1=O	Methyltransferases active
COc1ccc(N2C(=O)c3cc(C(C)(C)C)nn3CC2(C)C(=O)NCc2ccccc2)cc1 (stereo not given)	none
CCC(C)NC(=O)CCn1ccc2cc(S(=O)(=O)N3CCCCC3)ccc21 (stereo not given)	none
O=S(=O)(Nc1cccc(F)c1)c1cccc(-c2nc(-c3ccccc3)no2)c1	none
C=C[C@H]1[C@H](O[C@@H]2O[C@H](CO)[C@@H](O)[C@H](OC(=O)/C=C/c3ccc(O)c(OC)c3)[C@H]2O)OC=C2C(=O)OCC[C@]21O	Methyltransferases active
COC(=O)C1=CO[C@@H](O[C@@H]2O[C@H](CO)[C@@H](O)[C@H](O)[C@H]2O)[C@@H]2C(COC(C)=O)=C[C@H](O)[C@H]12	none
COc1ccc2c(Oc3ccc(NC(=O)c4c(C)n(CC(C)(C)O)n(-c5ccccc5)c4=O)cc3F)ccnc2c1	Methyltransferases active
Cc1ccc(C(=O)Cn2nc3n(CC(C)C)c(=O)c4ccc(C(=O)NC5CCCC5)cc4n3c2=O)cc1	none
O=C(Cn1ccc2cc(S(=O)(=O)N3CCCCC3)ccc21)NCc1cccc(F)c1	none
CC1(C)O[C@@]2(C)CC[C@@H]1C[C@@H]2OC1OC(CO)C(O)C(O)C1O (stereo not given in full)	Methyltransferases active
CC1CCN(CCCNC(=O)CCc2nnc3n(Cc4ccccc4Cl)c(=O)c4ccccc4n23)CC1	Methyltransferases active
CCCNC(=O)Nc1ccc(Oc2ncnc3cc(OC)c(OC)cc23)cc1Cl	none
Cc1ccc(S(=O)(=O)NCCn2c(CCc3ccccc3)nc3ccccc32)c(C)c1	none
CCOc1ccc(N2C(=O)c3cc(-c4ccccc4)nn3CC2(C)C(=O)NCc2ccccc2)cc1 (stereo not given)	none
Fc1cccc(-c2nnn3c2nc(N2CCOCC2)c2cc(Cl)ccc23)c1	none
CCOc1ccc(N2C(=O)c3cc(C(C)(C)C)nn3CC2(C)C(=O)NC2CCCCC2)cc1 (stereo not given)	none
CC(=O)Nc1c2n(c3ccc(F)cc13)CC(C)(C(=O)NCCC(C)C)N(C1CCCC1)C2=O (stereo not given)	none
Cc1ccc(C)c(N2C(=O)c3cc4sccc4n3CC2(C)C(=O)NC2CCCC(C)C2C)c1 (stereo not given)	none
CC(C)n1c(=O)c2ccc(C(=O)NC3CCCC3)cc2n2c(=O)n(Cc3ccccc3)nc12	none
O=C1CN(Cc2ccc(-c3ccccc3)cc2)CCN1c1ccc(Cl)nn1	none
C=C1CC[C@@H](O)[C@]2(C)C[C@H]3OC(=O)C(=C)[C@H]3CC12 (stereo not given in full)	none
CCOC(=O)c1cc2n(n1)CC(C)(C(=O)NCc1ccc(Cl)cc1)N(c1ccc(F)cc1)C2=O (stereo not given)	none
COC(=O)c1ncn2c1C(=O)N(Cc1ccc(OC)cc1OC)C(C)(C(=O)NC1CCCC1)C2 (stereo not given)	none
O=C(Cn1nc2n(Cc3ccc(F)cc3)c(=O)c3ccccc3n2c1=O)NCc1ccccc1	none
CCOc1ccc(CCN2C(=O)c3ccc(-c4ccco4)n3CC2(C)C(=O)NCc2ccc(Cl)cc2)cc1 (stereo not given)	none
C=CC(C)(CC/C=C(\C)CC/C=C(\C)CC(O)/C=C(\C)C(=O)O)O[C@@H]1O[C@H](CO)[C@@H](O)[C@H](O)[C@H]1O[C@@H]1O[C@H](CO)[C@@H](O)[C@H](O)[C@H]1O (stereo not given in full)	none
CC(C)CCNC(=O)C1(C)Cn2c(nc3ccccc32)C(=O)N1Cc1ccccc1Cl (stereo not given)	none
CCC(C)NC(=O)c1ccc2c(=O)n(CC(C)C)c3nn(CC(=O)Nc4ccc(C)c(C)c4)c(=O)n3c2c1 (stereo not given)	none
COC(=O)c1cc2n(n1)CC(C)(C(=O)NC1CCCCC1)N(Cc1ccc(C)cc1)C2=O (stereo not given)	none
CCOC(=O)c1cc2n(n1)CC(C)(C(=O)NC1CCC(C)CC1)N(c1ccc(Cl)cc1C)C2=O (stereo not given)	none
CC1CCN(S(=O)(=O)c2ccc3c(ccn3CC(=O)NCCc3ccccc3)c2)CC1	none
COc1cccc(S(=O)(=O)N2CCC3(CCCCO3)CC2)c1	none
COc1ccc2cc3n(c2c1)CC(C)(C(=O)NCC1CCCO1)N(Cc1ccc(C)cc1)C3=O (stereo not given)	none
CC1OC(OC2C(OC(=O)[C@]34CCC(C)(C)C[C@H]3C3=CCC5[C@@]6(C)CC[C@H](OC7OC(C(=O)O)C(O)C(O)C7O)C(C)(C)C6CC[C@@]5(C)[C@]3(C)CC4O)OC(CO)C2O)C(O)C(O)C1OC1OCC(O)C(O)C1O (stereo not given in full)	Methyltransferases active
CCCNS(=O)(=O)c1ccc2[nH]c(=O)[nH]c2c1	none
COC(=O)c1ncn2c1C(=O)N(Cc1ccccc1OC)C(C)(C(=O)NC1CCCCCC1)C2 (stereo not given)	none
